In the supplement of paper PMC11732987, “Enantioselective OTUD7B fragment discovery through chemoproteomics screening and high-throughput optimisation” (Communications Chemistry, 2025):

What follows are compounds tested against USP10 (UniProt Q14694) (assay: log2 ratio of Biotin-Ahx-Ub-VS probe labelling (fragment/DMSO); higher = less target engagement (more negative = stronger competition), active = hit call of the paper (q ≤ 0.05, log2 ratio ≤ -1)). Conditions: compound concentration: 200 uM; treatment time: 3 h.
Method in brief: (§1)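 HEK293T lysate (495 µg per sample, in Tris/CHAPS/IGEPAL buffer with protease inhibitors) was treated in triplicate with fragment at 200 µM or with DMSO for 3 h. It was then treated with Biotin-Ahx-Ub-VS (0.5 µM final) for 1 h. Labelled DUBs were NeutrAvidin-enriched, digested with LysC and trypsin, and run by diaPASEF LC-MS/MS. Spectronaut label-free quantities were global-median-normalised. Values are average log2 ratios fragment/DMSO by unpaired t-test, using proteins with ≥2 unique peptides.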

Sequence of USP10 (Q14694 whole entry, the tested form may be a part): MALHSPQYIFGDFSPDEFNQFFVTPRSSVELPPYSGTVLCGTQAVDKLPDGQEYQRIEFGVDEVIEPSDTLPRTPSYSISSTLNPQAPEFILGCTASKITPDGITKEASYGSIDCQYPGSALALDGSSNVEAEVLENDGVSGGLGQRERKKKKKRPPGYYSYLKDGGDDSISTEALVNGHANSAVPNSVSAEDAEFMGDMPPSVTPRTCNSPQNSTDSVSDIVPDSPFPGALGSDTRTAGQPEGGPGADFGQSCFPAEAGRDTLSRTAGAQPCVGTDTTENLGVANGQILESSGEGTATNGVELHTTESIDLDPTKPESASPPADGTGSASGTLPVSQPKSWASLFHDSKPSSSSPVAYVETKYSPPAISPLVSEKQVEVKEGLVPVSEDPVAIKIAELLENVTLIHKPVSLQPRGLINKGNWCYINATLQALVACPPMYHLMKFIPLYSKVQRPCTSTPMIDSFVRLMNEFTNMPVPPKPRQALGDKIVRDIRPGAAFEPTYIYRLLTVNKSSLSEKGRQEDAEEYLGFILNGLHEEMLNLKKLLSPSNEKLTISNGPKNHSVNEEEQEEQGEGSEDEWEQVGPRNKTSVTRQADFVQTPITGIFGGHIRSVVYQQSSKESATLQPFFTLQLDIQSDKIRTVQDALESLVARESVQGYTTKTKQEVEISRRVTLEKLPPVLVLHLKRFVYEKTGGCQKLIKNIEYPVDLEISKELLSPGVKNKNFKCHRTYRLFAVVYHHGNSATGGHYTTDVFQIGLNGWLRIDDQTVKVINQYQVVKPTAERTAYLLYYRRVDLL

log2 ratio of Biotin-Ahx-Ub-VS probe labelling, inactive:
COc1cc(Cl)c(C)cc1NC(=O)CCl -0.183, Cl.O=C(CCl)N1CCN(Cc2ccccc2)CC1 -0.119, Cc1nc(CN2CCN(C(=O)CCl)CC2)cs1 -0.0627, O=C(CCl)Nc1cc(Cl)ccc1C(=O)O -0.101, CN(C(=O)CCl)c1nc2ccccc2s1 -0.116, O=C(CCl)NCCc1cccc2ccccc12 -0.0479, CCCn1nccc1NC(=O)CCl -0.0888, CNC(=O)C1CCN(C(=O)CCl)CC1 -0.383, O=C(CCl)N1CCOC(c2cccc(F)c2)C1 (stereo not given) -0.284, Cc1c(C#N)c(NC(=O)CCl)n(Cc2ccco2)c1C -0.259, O=C(CCl)N1CCC(C(=O)N2CCCCCC2)CC1 -0.0405, CN1C(=O)c2ccc(NC(=O)CCl)cc2C1=O -0.0313, C[C@H]1CN(C(=O)CCl)CCN1C(=O)c1cnn(C)c1.Cl 0.0256, CC1(NC(=O)CCl)CCS(=O)(=O)C1 (stereo not given) -0.235, O=C(CCl)NCc1ccc(Cl)cc1 -0.179, O=C(CCl)Nc1ccc(N2CCCC2=O)cc1 -0.0139, Cc1ncsc1CCNC(=O)CCl 0.0995, Cc1cccc(C)c1NC(=O)CCl -0.108, Cc1cccc(C(CNC(=O)CCl)N2CCOCC2)c1.Cl (stereo not given) -0.0807, Cc1cccc(NC(=O)CCl)c1C -0.292, Cc1cc(C2CCCN2C(=O)CCl)nn1C.Cl (stereo not given) -0.132, O=C(CCl)N1CCCC2CCCCC21 (stereo not given) -0.167, Cc1cccc(N2CCC(NC(=O)CCl)C2=O)c1 (stereo not given) -0.133, CC(O)CC1CCN(C(=O)CCl)CC1 (stereo not given) -0.0376, Cc1nc(CC2CCN(C(=O)CCl)CC2)no1 -0.321, CC1Cc2ccccc2N1C(=O)CCl (stereo not given) -0.242, O=C(CCl)Nc1cccc(C(=O)N2CCSCC2)c1 -0.156, Cl.O=C(CCl)N1CCc2ncncc2C1 -0.322, NC(=O)C(Cc1ccccc1)NC(=O)CCl (stereo not given) -0.0595, CC(NC(=O)CCl)c1csc(-c2ccccc2)n1.Cl (stereo not given) -0.126, Cc1ccc(CC(NC(=O)CCl)c2ccccn2)cc1.Cl (stereo not given) -0.00276, O=C(CCl)N[C@H]1CCS(=O)(=O)c2ccccc21 -0.109, O=C(CCl)NCC(=O)N1CCCC1 -0.0856, CC(C)n1nccc1NC(=O)CCl 0.0851, Cc1cc(CC(C)NC(=O)CCl)n[nH]1 (stereo not given) -0.0255

What follows are compounds tested against T1, USP15 (UniProt Q9Y4E8) in the same assay as above. Conditions: compound concentration: 200 uM; treatment time: 3 h.
T1 sequence (whole entry): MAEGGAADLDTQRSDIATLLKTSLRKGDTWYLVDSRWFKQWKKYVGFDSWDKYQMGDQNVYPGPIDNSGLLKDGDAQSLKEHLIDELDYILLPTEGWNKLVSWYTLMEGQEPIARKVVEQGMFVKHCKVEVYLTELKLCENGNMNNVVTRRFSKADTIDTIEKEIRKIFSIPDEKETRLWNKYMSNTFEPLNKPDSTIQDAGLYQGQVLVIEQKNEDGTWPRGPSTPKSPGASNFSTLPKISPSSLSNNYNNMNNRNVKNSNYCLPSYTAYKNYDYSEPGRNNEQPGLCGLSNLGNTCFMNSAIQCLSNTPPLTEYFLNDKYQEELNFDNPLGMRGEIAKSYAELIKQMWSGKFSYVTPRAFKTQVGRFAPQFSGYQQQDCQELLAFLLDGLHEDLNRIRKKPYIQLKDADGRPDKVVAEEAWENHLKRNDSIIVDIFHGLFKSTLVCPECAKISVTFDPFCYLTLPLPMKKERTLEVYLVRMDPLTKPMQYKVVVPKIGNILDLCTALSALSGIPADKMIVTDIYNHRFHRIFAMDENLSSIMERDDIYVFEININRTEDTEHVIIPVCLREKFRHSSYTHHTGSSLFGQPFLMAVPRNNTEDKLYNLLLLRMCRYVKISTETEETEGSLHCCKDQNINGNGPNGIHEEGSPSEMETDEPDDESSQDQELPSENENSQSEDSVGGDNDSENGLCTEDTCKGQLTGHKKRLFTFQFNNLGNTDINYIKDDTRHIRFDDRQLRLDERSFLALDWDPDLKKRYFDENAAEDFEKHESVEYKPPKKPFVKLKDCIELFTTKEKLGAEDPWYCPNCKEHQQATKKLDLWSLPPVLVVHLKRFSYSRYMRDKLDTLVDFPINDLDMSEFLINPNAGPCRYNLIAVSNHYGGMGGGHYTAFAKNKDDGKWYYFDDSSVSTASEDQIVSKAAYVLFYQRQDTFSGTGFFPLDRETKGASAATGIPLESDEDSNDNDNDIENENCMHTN
Method in brief: as §1

log2 ratio of Biotin-Ahx-Ub-VS probe labelling, inactive:
COc1cc(Cl)c(C)cc1NC(=O)CCl -0.24, Cl.O=C(CCl)N1CCN(Cc2ccccc2)CC1 -0.171, Cc1nc(CN2CCN(C(=O)CCl)CC2)cs1 -0.32, O=C(CCl)Nc1cc(Cl)ccc1C(=O)O -0.15, CN(C(=O)CCl)c1nc2ccccc2s1 -0.217, O=C(CCl)NCCc1cccc2ccccc12 0.076, CCCn1nccc1NC(=O)CCl -0.238, CNC(=O)C1CCN(C(=O)CCl)CC1 -0.0196, O=C(CCl)N1CCOC(c2cccc(F)c2)C1 (stereo not given) -0.387, Cc1c(C#N)c(NC(=O)CCl)n(Cc2ccco2)c1C -0.505, O=C(CCl)N1CCC(C(=O)N2CCCCCC2)CC1 -0.115, CN1C(=O)c2ccc(NC(=O)CCl)cc2C1=O -0.389, C[C@H]1CN(C(=O)CCl)CCN1C(=O)c1cnn(C)c1.Cl -0.149, CC1(NC(=O)CCl)CCS(=O)(=O)C1 (stereo not given) -0.845, O=C(CCl)NCc1ccc(Cl)cc1 0.049, O=C(CCl)Nc1ccc(N2CCCC2=O)cc1 0.104, Cc1ncsc1CCNC(=O)CCl 0.22, Cc1cccc(C)c1NC(=O)CCl -0.203, Cc1cccc(C(CNC(=O)CCl)N2CCOCC2)c1.Cl (stereo not given) -0.0506, Cc1cccc(NC(=O)CCl)c1C -0.43, Cc1cc(C2CCCN2C(=O)CCl)nn1C.Cl (stereo not given) -0.246, O=C(CCl)N1CCCC2CCCCC21 (stereo not given) -0.1, Cc1cccc(N2CCC(NC(=O)CCl)C2=O)c1 (stereo not given) -0.299, CC(O)CC1CCN(C(=O)CCl)CC1 (stereo not given) -0.0583, Cc1nc(CC2CCN(C(=O)CCl)CC2)no1 -0.77, CC1Cc2ccccc2N1C(=O)CCl (stereo not given) -0.382, O=C(CCl)Nc1cccc(C(=O)N2CCSCC2)c1 -0.164, Cl.O=C(CCl)N1CCc2ncncc2C1 -0.514, NC(=O)C(Cc1ccccc1)NC(=O)CCl (stereo not given) -0.0229, CC(NC(=O)CCl)c1csc(-c2ccccc2)n1.Cl (stereo not given) -0.386, Cc1ccc(CC(NC(=O)CCl)c2ccccn2)cc1.Cl (stereo not given) 0.0178, O=C(CCl)N[C@H]1CCS(=O)(=O)c2ccccc21 -0.195, O=C(CCl)NCC(=O)N1CCCC1 -0.0663, CC(C)n1nccc1NC(=O)CCl -0.314, Cc1cc(CC(C)NC(=O)CCl)n[nH]1 (stereo not given) -0.325
